In PubChem BioAssay (NCATS):
Inconclusive results are not listed. The source made the active and inactive calls. Unless noted, calls follow the shape of the dose curve; as a rule, active = well fitted curve in the direction sought with a large enough effect; inconclusive = small, poorly fitted or top-dose-only effect, or another doubt; inactive = no such curve, though single readings can be large; an effect the other way counts as inactive or inconclusive.

What was measured:
[1] = qHTS assay for measurement of the activity of small molecule inhibitors on Zika virus induced Caspase-3 activity in human astrocytoma cells (AID 1224859)
In short: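 Readout is luminescence from Caspase-Glo 3/7 added after a 6 h ZIKV infection (2 FFU/cell) of compound-pretreated (1 h) SNB-19 cells; data expressed as % inhibition versus uninfected and infected wells.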

[2] = qHTS assay to identify small molecule inhibitors of chordoma cells - UCH-1 (AID 1259355); also: nearly all actives have a fitted effect of over 55% in size
In short: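 Screening used approved and investigational drugs in 15-point titration against 800 seeded cells per well. A fixed combination of auranofin with camptothecin, doxorubicin, rubitecan and topotecan followed compound addition, and growth was scored by CellTiter-Glo after 48hr.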

[3] = qHTS assay to identify small molecule inhibitors of chordoma cells - UCH-2 (AID 1259356); also: series mostly up to about 46 µM
[4] = P-glycoprotein substrates identified in KB-8-5-11 adenocarcinoma cell line, qHTS therapeutic library screen (AID 1346987); also: nearly all actives have a fitted effect of over 65% in size; also: potency is read from the fitted curve at half-maximal effect
In short: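 Luminescence from CellTiter-Glo, read 5 min after addition, quantified survival of KB-8-5-11 (P-gp-overexpressing) cells exposed to compounds for 72 h. AC50 was derived from concentration-response curves.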

[5] = Natriuretic polypeptide receptor (hNpr1) antagonism - Pilot counterscreen GloSensor control cell line (AID 1347045; calls by dose curve; also: series mostly up to about 38 µM)
In short: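 Cells were first seeded and incubated overnight at 37C, then loaded with 2% GloSensor substrate for 2 h. Compounds were added for 30 min at room temperature, followed by a baseline read, 50 uM SNP and a final read after 20 min.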

[6] = target: Atrial natriuretic peptide receptor 2 (Homo sapiens) (UniProt P20594); assay: Natriuretic polypeptide receptor (hNpr2) antagonism - Pilot subtype selectivity assay (AID 1347050; calls by dose curve)
Atrial natriuretic peptide receptor 2 (Homo sapiens), sequence (P20594 whole entry, looked up): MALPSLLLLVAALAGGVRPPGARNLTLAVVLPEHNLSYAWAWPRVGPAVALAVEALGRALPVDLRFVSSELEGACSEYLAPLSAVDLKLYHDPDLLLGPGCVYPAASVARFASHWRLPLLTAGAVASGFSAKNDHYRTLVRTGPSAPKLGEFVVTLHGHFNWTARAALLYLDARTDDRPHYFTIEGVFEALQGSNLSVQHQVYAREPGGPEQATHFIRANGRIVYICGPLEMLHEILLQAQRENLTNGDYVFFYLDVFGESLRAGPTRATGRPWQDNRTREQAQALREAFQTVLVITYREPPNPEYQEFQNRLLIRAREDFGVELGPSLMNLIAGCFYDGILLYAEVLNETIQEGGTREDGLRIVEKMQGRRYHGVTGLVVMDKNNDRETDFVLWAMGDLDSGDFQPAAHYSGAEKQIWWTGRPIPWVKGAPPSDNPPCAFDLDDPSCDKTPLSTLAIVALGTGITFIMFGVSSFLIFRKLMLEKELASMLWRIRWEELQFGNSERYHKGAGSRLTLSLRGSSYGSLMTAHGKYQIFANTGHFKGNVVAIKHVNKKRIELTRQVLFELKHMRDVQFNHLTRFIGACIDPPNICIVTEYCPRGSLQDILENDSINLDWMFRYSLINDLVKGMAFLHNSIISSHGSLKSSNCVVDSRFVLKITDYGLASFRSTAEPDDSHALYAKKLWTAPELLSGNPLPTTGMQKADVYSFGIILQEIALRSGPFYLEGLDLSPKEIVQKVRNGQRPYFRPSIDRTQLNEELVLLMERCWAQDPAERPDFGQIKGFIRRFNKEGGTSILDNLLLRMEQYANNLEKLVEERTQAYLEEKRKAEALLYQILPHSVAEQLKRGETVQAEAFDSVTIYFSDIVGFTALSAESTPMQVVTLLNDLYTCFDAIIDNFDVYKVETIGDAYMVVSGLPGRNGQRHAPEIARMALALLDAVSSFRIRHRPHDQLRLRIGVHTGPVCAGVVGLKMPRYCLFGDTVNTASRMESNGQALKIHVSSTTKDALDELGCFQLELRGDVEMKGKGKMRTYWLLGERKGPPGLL
In short: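 Luminescence from a genetically encoded cGMP luciferase biosensor in hNpr2-expressing HEK293 cells is read before and 20 min after adding 1 nM hNppC. Test compounds, in interplate 1:5 titrations, are added 30-50 min ahead of the agonist.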

[7] = NS1 protein of Zika virus - qHTS assay to identify small molecule inhibitors in human HEK 293 cells (AID 1347053); also: series mostly up to about 46 µM; nearly all actives have a fitted effect of over 55% in size
In short: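 Readout was TR-FRET using paired anti-NS1 antibodies after 24 h infection of HEK 293 cells with ZIKV MR766 (MOI = 0.5). Compound preceded virus by 1 h; reduced signal reflects lower NS1 expression.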

[8] = target: T1, Tyrosine-protein phosphatase non-receptor type substrate 1 (Homo sapiens) + Leukocyte surface antigen CD47 (Homo sapiens) (UniProt P78324+Q08722); assay: CD47-SIRPalpha protein protein interaction - LANCE assay qHTS validation (AID 1347057; active = well fitted curve in the direction sought with a large enough effect in the signal ratio, with a control signal flat, not every such curve was filed as active; the % refers to the signal ratio; also: series mostly up to about 38 µM)
T1 sequence (P78324 whole entry, looked up, the tested form may be a part): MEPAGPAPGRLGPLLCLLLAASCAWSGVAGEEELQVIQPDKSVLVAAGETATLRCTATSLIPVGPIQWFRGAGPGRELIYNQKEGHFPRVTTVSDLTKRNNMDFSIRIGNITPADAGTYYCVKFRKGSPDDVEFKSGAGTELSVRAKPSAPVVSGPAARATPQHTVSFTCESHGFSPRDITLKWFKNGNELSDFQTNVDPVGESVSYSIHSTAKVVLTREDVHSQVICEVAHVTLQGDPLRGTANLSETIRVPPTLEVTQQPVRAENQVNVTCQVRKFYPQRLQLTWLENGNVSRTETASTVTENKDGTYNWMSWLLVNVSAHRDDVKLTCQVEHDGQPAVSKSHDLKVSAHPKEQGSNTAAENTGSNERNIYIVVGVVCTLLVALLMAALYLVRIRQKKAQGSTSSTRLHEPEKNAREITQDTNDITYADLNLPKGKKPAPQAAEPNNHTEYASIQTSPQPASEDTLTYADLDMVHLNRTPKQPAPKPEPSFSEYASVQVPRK
T1 sequence (Q08722 whole entry, looked up, the tested form may be a part): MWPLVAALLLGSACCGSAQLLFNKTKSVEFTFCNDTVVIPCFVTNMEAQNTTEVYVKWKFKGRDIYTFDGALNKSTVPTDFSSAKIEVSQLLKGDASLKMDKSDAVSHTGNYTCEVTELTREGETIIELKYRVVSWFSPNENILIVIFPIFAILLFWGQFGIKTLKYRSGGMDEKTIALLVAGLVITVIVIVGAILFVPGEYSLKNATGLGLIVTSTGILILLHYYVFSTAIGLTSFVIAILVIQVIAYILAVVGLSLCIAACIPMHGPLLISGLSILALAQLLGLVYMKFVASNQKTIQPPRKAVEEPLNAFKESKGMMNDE
In short: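 Inhibition of soluble CD47/SIRPalpha ectodomain association by titrated compounds, measured as 665/615 nm time-resolved FRET ratio after sequential 30 min room-temperature incubations.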

[9] = target: T1, Tyrosine-protein phosphatase non-receptor type substrate 1 (Homo sapiens) + Leukocyte surface antigen CD47 (Homo sapiens); assay: CD47-SIRPalpha protein protein interaction - HTRF assay qHTS validation (AID 1347058; active = well fitted curve in the direction sought with a large enough effect in the signal ratio, not every such curve was filed as active; the % refers to the signal ratio; also: series mostly up to about 38 µM)
In short: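 Soluble extracellular domains (6His-CD47, Avi-tag-biotinylated SIRPalpha) in PBS pH 7.4 with 0.05% IGEPAL CA-630. Compounds were preincubated 30 min at RT with CD47 and anti-His-Eu, then SIRPalpha and SAV-XL665 were added. TR-FRET 665/615 ratio.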

[10] = target: T1, Tyrosine-protein phosphatase non-receptor type substrate 1 (Homo sapiens) + Leukocyte surface antigen CD47 (Homo sapiens); assay: CD47-SIRPalpha protein protein interaction - Alpha assay qHTS validation (AID 1347059);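 also: bead proximity luminescence from CD47 binding SIRPalpha after compound preincubation with SIRPalpha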
In short: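 SIRPalpha-biotin 25 nM + cpd, 30 min RT, dark; add CD47-His 12.5 nM, 30 min; add Ni-NTA/SAV beads 10 ug/mL, 30 min; AlphaScreen. Buffer PBS pH 7.4 + 0.05% IGEPAL CA-630. Non-biotinylated SIRPalpha as control inhibitor.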

[11] = target: Parathyroid hormone/parathyroid hormone-related peptide receptor (Homo sapiens) (UniProt Q03431); assay: qHTS for PTHR1 Agonists: Optimization Screen against the NCGC LOPAC library (AID 1347079);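 also: GloSensor cAMP luminescence in HEK-293 GP2 cells expressing human PTHR1 with IBMX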
Parathyroid hormone/parathyroid hormone-related peptide receptor (Homo sapiens), sequence (Q03431 whole entry, looked up): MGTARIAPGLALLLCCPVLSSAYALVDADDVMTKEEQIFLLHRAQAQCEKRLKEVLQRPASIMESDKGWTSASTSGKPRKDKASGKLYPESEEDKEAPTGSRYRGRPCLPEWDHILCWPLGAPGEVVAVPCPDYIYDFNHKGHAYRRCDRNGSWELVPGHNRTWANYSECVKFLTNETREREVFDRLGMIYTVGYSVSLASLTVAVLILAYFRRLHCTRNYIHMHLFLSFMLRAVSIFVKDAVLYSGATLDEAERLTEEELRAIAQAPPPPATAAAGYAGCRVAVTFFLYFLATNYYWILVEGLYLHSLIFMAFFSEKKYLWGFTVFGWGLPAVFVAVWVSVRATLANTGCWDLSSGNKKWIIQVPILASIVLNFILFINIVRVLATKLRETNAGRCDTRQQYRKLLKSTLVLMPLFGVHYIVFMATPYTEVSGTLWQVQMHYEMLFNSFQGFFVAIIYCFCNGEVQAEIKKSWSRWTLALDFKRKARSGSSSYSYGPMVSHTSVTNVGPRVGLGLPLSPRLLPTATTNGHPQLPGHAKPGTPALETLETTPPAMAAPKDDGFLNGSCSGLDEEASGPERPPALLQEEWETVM
In short: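 HEK-293 GP2 cells, PTHR1 + GloSensor cAMP; 3000 cells/well, o/n. Luciferin + IBMX 0.5mM each (stock), 1 hr 37C. Cpd titration, 1 hr 37C. Lum after 15 min RT. Ctrl M-PTH(1-15) top 10uM.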

[12] = qHTS for Inhibitors of the Functional Ribonucleoprotein Complex (vRNP) of Lassa (LASV) Arenavirus: LASV Primary Screen - GLuc reporter signal (AID 1347082; calls by dose curve; tested in HEK293 reporter line; also: series mostly up to about 57 µM; nearly all actives have a fitted effect of over 60% in size)
[13] = qHTS Screen of the MIPE 4.0 Collection Against Ewings Sarcoma (TC71) (AID 1259253); also: nearly all actives have a fitted effect of over 40% in size; also: potency is read from the fitted curve at half-maximal effect
In short: (§1)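 Viability screen: 48 h incubation at 37C, 95% humidity, 5% CO2 with serially titrated compound, followed by CellTiter-Glo readout.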

[14] = qHTS Screen of the MIPE 4.0 Collection Against Ewings Sarcoma (EW8) (AID 1259255); also: nearly all actives have a fitted effect of over 35% in size
In short: as §1

[15] = qHTS Screen of the MIPE 4.0 Collection Against Ewings Sarcoma (TC32) (AID 1259256); also: potency is read from the fitted curve at half-maximal effect; nearly all actives have a fitted effect of over 45% in size
In short: as §1

[16] = Identifying Small Molecule Inhibitors of Pancreatic Cancer Stem Cells (SN12C, Adherent) (AID 1259358);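 also: cell survival measured after 48 h of compound exposure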
In short: (§2)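 Monolayer and spheroid cultures are compared. Spheroids form over 14 days in stem cell medium on hydrogel-coated low-attachment plates, then are exposed to compound for 48 h before CellTiter-Glo luminescence.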

[17] = Identifying Small Molecule Inhibitors of Pancreatic Cancer Stem Cells (SN12C, Spheroid) (AID 1259360)
In short: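 Adherent (2D) versus sphere (3D) formats; spheres generated 14 d in SCM beforehand. Compound transferred by pin tool after 4 h, 48 h incubation, CellTiter-Glo endpoint.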

[18] = Identifying Small Molecule Inhibitors of Pancreatic Cancer Stem Cells (A278, Adherent) (AID 1259361);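 also: viability read after 48 h compound exposure; nearly all actives have a fitted effect of over 35% in size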
In short: as §2

[19] = qHTS Screen of the MIPE 4.0 Collection Against Ewings Sarcoma (RDES) (AID 1259252); also: potency is read from the fitted curve at half-maximal effect; nearly all actives have a fitted effect of over 35% in size
In short: as §1

Measured: Potency

Cc1ncsc1CCCl
not listed: [13] | [14] | [15] | [16] | [17] | [18] | [19]
inactive: all other assays above

C=C(C)[C@H]1CN[C@H](C(=O)O)[C@H]1CC(=O)O
not listed: [5] | [13] | [14] | [15] | [16] | [17] | [18] | [19]
inactive: all other assays above

CC(C)N(CCC(C(N)=O)(c1ccccc1)c1ccccn1)C(C)C (stereo not given)
not listed: [13] | [14] | [15] | [16] | [17] | [18] | [19]
inactive: all other assays above

Clc1ccc(C(c2ccc(Cl)cc2)C(Cl)(Cl)Cl)cc1
inactive: [1] | [2] | [3] | [4] | [7] | [12]

C#C[C@]1(O)CC[C@H]2[C@@H]3CCC4=CC(=O)CC[C@]4(C)[C@H]3CC[C@@]21C
inactive: [1] | [2] | [3] | [4] | [7] | [12]

CCOC(=O)CC(SP(=S)(OC)OC)C(=O)OCC (stereo not given)
inactive: [1] | [2] | [3] | [4] | [7] | [12]

CNC(C)(C)Cc1ccccc1
inactive: [1] | [2] | [3] | [4] | [7] | [12]

O=c1oc2ccccc2c(O)c1Cc1c(O)c2ccccc2oc1=O
inactive: [1] | [2] | [3] | [7] | [12]

CC(C)(C)NCC(O)c1cc(Cl)c(N)c(C(F)(F)F)c1 (stereo not given)
inactive: [1] | [2] | [3] | [4] | [7] | [12]

O=P1(N(CCCl)CCCl)NCCCO1 (stereo not given)
active: [15] 0.0021 µM
not listed: [19]
inactive: all other assays above

Clc1cccc(SC2CCNCC2)n1
inactive: [1] | [2] | [3] | [7] | [12]

C[C@]12CC[C@@H]3c4ccc(OC(=O)N(CCCl)CCCl)cc4CC[C@H]3[C@@H]1CC[C@@H]2O
inactive: [1] | [2] | [3] | [7] | [12]

ClCCN1CCCC1
inactive: [1] | [7] | [12]

CN1CC[C@]23c4c5ccc(O)c4O[C@H]2[C@@H](O)C=C[C@H]3[C@H]1C5
inactive: [1] | [4] | [7] | [12]

CCCOC(=O)c1cncn1C(C)c1ccccc1 (stereo not given)
inactive: [1] | [7] | [12]

COC(=O)C(Cl)C(=O)OC
inactive: [1] | [4] | [7] | [12]

C=CCC1([C@H](C)CCC)C(=O)NC(=O)NC1=O
inactive: [1] | [4] | [7] | [12]

C[C@H](N)C(=O)c1ccccc1
inactive: [1] | [4] | [7] | [12]

c1ccc(CN2CCNCC2)cc1
inactive: [1] | [4] | [7] | [12]

CC(C)(N)Cc1ccccc1Cl
inactive: [1] | [7] | [12]

COc1cc(CC(C)N)cc(OC)c1OC (stereo not given)
inactive: [1] | [4] | [7] | [12]

Nc1ccccc1
inactive: [1] | [4] | [7] | [12]

COP(=S)(OC)Oc1ccc(S(=O)(=O)N(C)C)cc1
inactive: [1] | [3] | [4] | [7] | [12]

C[C@](O)(CS(=O)(=O)c1ccc(F)cc1)C(=O)Nc1ccc(C#N)c(C(F)(F)F)c1
inactive: [2] | [3] | [7]
active: [19] 1.87 µM | [13] 3.72 µM | [15] 4.69 µM | [4] 14.6 µM

CCC(CC)(CNC(=O)CCCO)c1cccc(OC)c1
inactive: [1] | [7] | [12]

C=CCC1(C(C)CC)C(=O)NC(=O)NC1=O (stereo not given)
inactive: [1] | [7] | [12]

C[C@H]1[C@@H]2Cc3ccc(O)cc3[C@@]1(C)CCN2C
inactive: [1] | [4] | [7] | [12]

CC(Cc1ccccc1)NCCn1cnc2c1c(=O)n(C)c(=O)n2C (stereo not given)
inactive: [1] | [7] | [12]
